PubChem BioAssay
Activity calls are given as the source filed them. No rule for the calls is given here.

Molecular target: Pantothenate synthetase (Mycobacterium tuberculosis (strain ATCC 25618 / H37Rv)) (UniProt P9WIL5)
Assay: Coupled enzyme confirmation of inhibitors against recombinant Mtb PanC (AID 375);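 also: 0% = full reaction with vehicle and 100% = no enzyme background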
Details: coupled enzyme assay; at 10 µM, hits give high values

Sequence of Pantothenate synthetase (Mycobacterium tuberculosis (strain ATCC 25618 / H37Rv)) (P9WIL5 whole entry, looked up): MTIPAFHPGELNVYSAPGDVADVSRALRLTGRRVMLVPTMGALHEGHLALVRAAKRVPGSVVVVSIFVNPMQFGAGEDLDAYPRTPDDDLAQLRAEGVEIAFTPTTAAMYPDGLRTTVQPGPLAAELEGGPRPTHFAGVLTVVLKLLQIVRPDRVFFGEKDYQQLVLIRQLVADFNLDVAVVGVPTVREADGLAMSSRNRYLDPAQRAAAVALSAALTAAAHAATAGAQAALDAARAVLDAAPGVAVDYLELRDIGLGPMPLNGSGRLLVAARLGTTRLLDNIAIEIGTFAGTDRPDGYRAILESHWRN

| Compound | inhibition |
| --- | --- |
| COc1ccc(OCCSc2nc3ccccc3n2CC(=O)O)cc1 | 2% (inactive) |
| O=C(Nc1nc(-c2ccccc2)cs1)C1CCCCN1S(=O)(=O)c1ccccc1 (stereo not drawn) | 1% (inactive) |
| COc1ccc(OC(C)C(=O)N2CC(C)OC(C)C2)cc1 (stereo not drawn) | 10% (inactive) |
| COC(=O)C1=CN(C)C=C(C(=O)OC)C1c1ccc(O)c(OC)c1 | 0% (inactive) |
| CC1(C2(O)CC(c3ccccc3)ON2)CCCCC1 (stereo not drawn) | 2% (inactive) |
| CN(C)c1nc(Oc2ccc(N)cc2)nc(N(C)C)n1 | 0% (inactive) |
| CCOC(=O)N1CCN(CC(O)COc2ccccc2C(C)CC)CC1 (stereo not drawn) | 7% (inactive) |
| Cc1cccc(N2CN=c3s/c(=C\c4ccncc4)c(=O)n3C2)c1 | 6% (inactive) |
| S=c1[nH]ncn1-c1ccccn1 | 5% (inactive) |
| O=C1c2ccccc2C(=O)N1CCCCN1CCN(CCCCN2C(=O)c3ccccc3C2=O)CC1 | 5% (inactive) |
| CC(=O)c1ccc(NC(=O)c2noc3c2CCCCC3)cc1 | 1% (inactive) |
| O=C(N1CCN(c2ccccc2F)CC1)C12CC3CC(CC(C3)C1)C2 | 0% (inactive) |
| CCN(CC)S(=O)(=O)c1ccc(Cl)c(C(=O)OC)c1 | 8% (inactive) |
| O=C(Nc1ccon1)c1csc2c1CCCC2 | 6% (inactive) |
| CCc1nnc(NC(=O)CSc2nc3ccccc3s2)s1 | 2% (inactive) |
| CCn1nnc(NC(=O)c2ccccc2Br)n1 | 0% (inactive) |
| COCCCNS(=O)(=O)c1ccc2c(c1)CCN2C(C)=O | 0% (inactive) |
| O=C1C(Cl)=C(NCC2CCCO2)C(=O)N1CCc1ccccc1 (stereo not drawn) | 0% (inactive) |
| O=c1[nH]c(N2CCc3ccccc32)nc2c1CCCC2 | 0% (inactive) |
| CC(C)(C)Nc1nc(OCC(F)(F)F)nc(OCC(F)(F)F)n1 | 0% (inactive) |
| CCOc1c(C)cc2[nH]c(CCC(=O)O)nc2c1C | 0% (inactive) |
| O=C(NCc1ccco1)Nc1ccc2nsnc2c1 | 6% (inactive) |
| COc1ccc(OC)c(C(=O)COC(=O)c2cc(C)oc2C)c1 | 11% (inactive) |
